# Measurements taken from PubChem BioAssay (NCATS).
# Results filed as inconclusive are left out. The source made the active and inactive calls. Calls follow the shape of the dose curve; as a rule, active = well fitted inhibition curve with a large enough effect; inconclusive = small, poorly fitted or top-dose-only effect; inactive = no such curve, though single readings can be large or run the other way.
# Experiment: Primary qHTS for inhibitors of nuclear receptor binding SET domain protein 2 (NSD2) in an RCH-ACV wild type WT cells (2C) (AID 1645877); also: nearly all actives have a fitted effect of over 70% in size
# Conditions: RCH-ACV (leukaemia line) NSD2 WT (2C) viability, CellTiter-Glo, 72 h; series mostly up to 44.9 µM; activity change, negative = cell killing: at the top concentration
# % is scaled to controls: 0 for no effect and ±100 for the full control effect.
Structure (SMILES),"activity change, negative = cell killing",outcome
CC(C)c1ccc2c(c1)C(O)CC1C(C)(CO)CCCC21C (centres undefined),-6.08% (inactive),
COc1ccc(/C=C/C(=O)O[C@@H]2[C@@H](O[C@@H]3O[C@H](CO)[C@@H](O)[C@H](O)[C@H]3O)[C@@H](O)[C@H](O[C@H]3C4C=CO[C@@H](O[C@@H]5O[C@H](CO)[C@@H](O)[C@H](O)[C@H]5O)C4[C@@]4(CO)O[C@@H]34)O[C@H]2C)cc1 (some centres undefined),-20.7% [at 9.23 µM] (inactive),
COc1cc(C(O)C2COC(c3ccc(OC4OC(CO)C(O)C(O)C4O)c(OC)c3)C2CO)ccc1O (centres undefined),3.17% [at 17.3 µM] (inactive),
C=CC(C)(O)C1CC2C3(C)CCCC(C)(C)C3C(O)C(O)C2(C)O1 (centres undefined),,inactive
CC(C)c1c(NC(=O)Nc2ccc(Cl)cc2)c(=O)n(-c2ccccc2)n1C,-22.2% (inactive),
C=C1C(O)C(O)C2(CC3C(C)=CCC4C(C)(C(=O)O)CCCC34C)OC2C1O (centres undefined),-18.7% (inactive),
O=C(/C=C/c1ccc(O)c(O)c1)O[C@@H]1[C@@H](O)[C@H](OC2CCCCC2O)O[C@H](CO)[C@H]1O (some centres undefined),-5.21% [at 17.3 µM] (inactive),
COc1ccc(CCC(=O)O)c(O[C@@H]2O[C@H](CO)[C@@H](O)[C@H](O)[C@H]2O)c1,1.13% (inactive),
CC(=O)O[C@@H]1[C@H](O[C@@H]2OC[C@](O)(CO)[C@H]2O)[C@@H](O[C@@H]2O[C@@H](C)[C@H](O)[C@@H](O[C@@H]3O[C@H](CO)[C@@H](O)[C@H](O)[C@H]3O)[C@H]2O)[C@H](OC(=O)[C@]23CCC(C)(C)C[C@H]2C2=CCC4[C@@]5(C)C[C@H](O)[C@H](O[C@@H]6O[C@H](C(=O)O)[C@@H](O)[C@H](O)[C@H]6O)[C@@](C)(C(=O)O)C5CC[C@@]4(C)[C@]2(C)CC3)O[C@@H]1C (some centres undefined),,inactive [at 9.23 µM]
